{"source": "the supplement of paper PMC13380429", "note": "Unmarked numbers belong to inactive results.", "data": [{"test_system": "Vero E6 infected with SARS-CoV-2", "experiment": "inhibition of SARS-CoV-2 cytopathic effect; higher = more antiviral protection, active = above 15", "settings": "100 nM; 48 h", "units": {"inhibition of SARS-CoV-2 cytopathic effect": "%"}, "values": [{"smiles": "Cc1cnc(-c2cnc(NCCNc3ccc(C#N)cn3)nc2-c2ccc(Cl)cc2Cl)[nH]1", "inhibition of SARS-CoV-2 cytopathic effect": -2.16}, {"smiles": "CC1(C)C(=O)N(c2ccc(C#N)c(C(F)(F)F)c2)C(=O)N1CCCCO", "inhibition of SARS-CoV-2 cytopathic effect": 4.71}, {"smiles": "Fc1ccc(C(c2ccc(F)cc2)N2CCN(C/C=C/c3ccccc3)CC2)cc1", "note": "[flunarizine]", "inhibition of SARS-CoV-2 cytopathic effect": -1.97}, {"smiles": "Sc1nc2ccccc2s1", "note": "[benzo[d]thiazole-2(3H)-thione]", "inhibition of SARS-CoV-2 cytopathic effect": -0.47}, {"smiles": "O=c1cc(N2CCOCC2)oc2c(-c3cccc4c3sc3ccccc34)cccc12", "inhibition of SARS-CoV-2 cytopathic effect": 0.05}, {"smiles": "CCCNC(=O)NS(=O)(=O)c1ccc(Cl)cc1", "note": "[chlorpropamide]", "inhibition of SARS-CoV-2 cytopathic effect": -1.08}, {"smiles": "Cc1ccc(-c2c(-c3nn(C)c4ncnc(N5CC[C@H](N6CCCCC6)C5)c34)cnn2C)cc1", "inhibition of SARS-CoV-2 cytopathic effect": 0.89}, {"smiles": "N[C@@H](CSS(=O)(=O)O)C(=O)O", "note": "[S-sulfo-L-cysteine]", "inhibition of SARS-CoV-2 cytopathic effect": -0.09}, {"smiles": "Nc1sc2c(c1C(=O)c1ccc(Cl)cc1)CCCC2", "inhibition of SARS-CoV-2 cytopathic effect": 0.38}, {"smiles": "COc1cc(C(=O)NCc2ccc(OCCN(C)C)cc2)cc(OC)c1OC", "note": "[trimethobenzamide]", "inhibition of SARS-CoV-2 cytopathic effect": 2.21}, {"smiles": "CO[C@H]1O[C@@H]2O[C@@]3(C)CC[C@H]4[C@H](C)CC[C@@H]([C@H]1C)[C@@]24OO3", "note": "[artemether]", "inhibition of SARS-CoV-2 cytopathic effect": 2.64}, {"smiles": "COCCCN1CCC(NC(=O)c2cc(Cl)c(N)c3c2OCC3)CC1", "note": "[prucalopride]", "inhibition of SARS-CoV-2 cytopathic effect": -0.24}, {"smiles": "Cn1cc([S+](C)[O-])c(=O)c2ccc(F)cc21", "note": "(stereo not drawn) [flosequinan]", "inhibition of SARS-CoV-2 cytopathic effect": 0.34}, {"smiles": "CCc1cc(C(C)=O)c(O)cc1OCCCCCC(C)(C)c1nn[nH]n1", "inhibition of SARS-CoV-2 cytopathic effect": 0.43}, {"smiles": "N[C@@H](C(=O)N[C@@H]1C(=O)N2C(C(=O)O)=C(Cl)CC[C@H]12)c1ccccc1", "note": "[loracarbef]", "inhibition of SARS-CoV-2 cytopathic effect": 2.95}, {"smiles": "COCCCOc1ccnc(C[S+]([O-])c2nc3ccccc3[nH]2)c1C", "note": "(stereo not drawn) [rabeprazole]", "inhibition of SARS-CoV-2 cytopathic effect": 2.14}, {"smiles": "Nc1nc(O)c2nc(Br)n([C@@H]3O[C@@H]4COP(=O)(O)O[C@H]4[C@H]3O)c2n1", "note": "[8-bromo-cGMP]", "inhibition of SARS-CoV-2 cytopathic effect": 2.06}, {"smiles": "CCCC(=O)N1CCCN(c2nc(N)c3cc(OC)c(OC)cc3n2)CC1", "note": "[bunazosin]", "inhibition of SARS-CoV-2 cytopathic effect": 1.21}, {"smiles": "Oc1ccc2c3c1O[C@H]1[C@@H](O)CC[C@@]4(O)[C@@H](C2)N(CC2CCC2)CC[C@]314", "note": "[nalbuphine]", "inhibition of SARS-CoV-2 cytopathic effect": 0.27}, {"smiles": "Nc1ccc(S(=O)(=O)Nc2nccs2)cc1", "note": "[sulfathiazole]", "inhibition of SARS-CoV-2 cytopathic effect": 0.28}, {"smiles": "CC[C@H](/C=C/[C@@H](C)[C@H]1CC[C@H]2[C@@H]3CC=C4C[C@@H](O)CC[C@]4(C)[C@H]3CC[C@]12C)C(C)C", "note": "[Stigmasterol (Stigmasterin)]", "inhibition of SARS-CoV-2 cytopathic effect": 0.44}, {"smiles": "Cc1nn(C)c2c1C(c1cccc(Cl)c1)=NCCN2", "note": "[zometapine]", "inhibition of SARS-CoV-2 cytopathic effect": 1.14}, {"smiles": "CCC1=C(C)CN(C(=O)NCCc2ccc(S(=O)(=O)NC(=O)N[C@H]3CC[C@H](C)CC3)cc2)C1=O", "note": "[glimepiride]", "inhibition of SARS-CoV-2 cytopathic effect": -2.4}]}]}
